In PubChem BioAssay AID1117319 (Southern Research Institute, 2015):
Several values for one entry are separate records, joined by “and”; a condition that tells them apart may be missing. Identical values can stand only once. The whole screen tested about 260,000 compounds, of which about 1,500 (0.58%) were called active. Not shown: some 5% with an inconclusive outcome.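 How the source made its calls: active means inhibition above a set limit at one or more doses, reproduced on every date tested; inconclusive means results disagree between test dates, or hit never tested in dose response; inactive means the rest.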 Only a sample is shown. Measured potencies and affinities stand elsewhere.

Target: Virion infectivity factor (Human immunodeficiency virus type 1 group M subtype B (isolate BH10)) + Virion infectivity factor (Human immunodeficiency virus type 1 group M subtype B (isolate BRU/LAI)) + Virion infectivity factor (Human immunodeficiency virus type 1 group M subtype B (isolate PCV12)) + Virion infectivity factor (Human immunodeficiency virus type 1 group M subtype B (isolate HXB2)) + DNA dC->dU-editing enzyme APOBEC-3G (Homo sapiens) (UniProt P69720+P69721+P69722+P69723+Q9HC16)
Assay: HIV-1 Vif–A3G interaction blockers – biochemical, TR-FRET, GST-Vif 1-94, biotin-A3G peptide, dose response retest, primary screen (AID 1117319);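 further: Vif residues 1-94 fused to GST binding biotinylated APOBEC3G peptide 110-148; 0% = full assay without inhibitor and 100% = GST in place of GST-Vif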
Settings: TR-FRET GST-Vif / biotin-A3G peptide binding; hits give high values

inhibition, inactive:
CNC(=O)c1sccc1SCc1c(Cl)cccc1Cl -1.14%, Cc1nnc(SCC2=C(C(=O)O)N3C(=O)C(NC(=O)Cc4ccccc4)C3SC2)s1 (configuration not stated) 7.27%, CC1=C(C(=O)OCC(Cl)(Cl)Cl)N2C(=O)C(NC(=O)Cc3ccccc3)C2SC1 (configuration not stated) 67.2%, COc1ccccc1N1CC(C(=O)OCc2nc(N)nc(Nc3ccccc3)n2)CC1=O (configuration not stated) 15.4%, CC1(C(=O)N2CCOCC2)CCCCC1 -0.21%, Cc1cc(C)cc(OCC(=O)Nc2cc(C)on2)c1 0.63%, CCn1c(CNC(=O)c2cccc(C)c2)nnc1SCC(=O)NC1=NCCS1 -12%, CCCNS(=O)(=O)c1ccc(OCC(=O)N2CCC(C(=O)OCC)CC2)cc1 -4.14%, CCOC(=O)N1CCN(C(=O)COc2ccc(S(=O)(=O)NC(C)C)cc2)CC1 -4.61%, O=C(Nc1ccc2c(c1)OCCO2)c1ccc(Cl)cc1 -3.98%, CC(=O)c1cc2c(cc1NC(=O)c1cccc(S(=O)(=O)N3CCN(C)CC3)c1)OCO2 -12.7%, C/C(=N\NC(=O)c1ccc(=O)[nH]n1)c1cccnc1 3.66%, COc1ccc(-c2csc(COC(=O)C(C)(C)C)n2)cc1 -3.51%, CC(C)(C)C(=O)OCc1nc(-c2ccc(Cl)cc2)cs1 -5.87%, N#C/C(=C\c1ccc(-c2cccc([N+](=O)[O-])c2)o1)C(=O)Nc1nc(-c2cccs2)cs1 3.46%, Cc1cccc(NC(=O)CN(C)S(=O)(=O)c2cccc3cccnc23)c1 2.4%, Cc1cc(C#N)c(C)c(SCc2[nH]nc3c2C(c2ccccc2)C(C#N)=C(N)O3)n1 (configuration not stated) 7.14%, COC(=O)c1ccccc1NC(=O)CN1CCC(C)CC1 26.5%, Cc1c(NC2=C(Cl)C(=O)N(c3ccccc3)C2=O)c(=O)n(-c2ccccc2)n1C 6.24%, COCCN(C(=O)COC(=O)CSc1cc(C)ccc1C)c1c(N)n(Cc2ccccc2)c(=O)[nH]c1=O -5.52%, CC(=O)Nc1ccc2c(c1)OCCO2 -3.04%, CC(=O)Nc1ccc2c(c1)OCCOCCOc1cc(NC(C)=O)ccc1OCCOCCOCCO2 30.1%, O=C(O)c1cccc(-n2cccc2C=C2C(=O)c3ccccc3C2=O)c1 29.9%, COc1ccc(-n2cccc2/C=C/[N+](=O)[O-])cc1 20.8%, CC(C)[C@H](NC(=O)OCc1ccccc1)C(=O)OCC(=O)N1CCN(c2ccc(F)cc2)CC1 -1.08%, CCNc1nc(ON=C(C)C)nc(N(C)C)n1 -7.57%, CCC(C)NC(=O)c1ccc(CSCc2ccccc2Cl)o1 (configuration not stated) 2.45%, COc1ccc(OC)c(Nc2nc(-c3sc(N)nc3C)cs2)c1 7.55%, COc1ccc(OC)c(Nc2nc(-c3cccs3)cs2)c1 3.68%, Cc1ccc(C2/C(=C(\O)c3ccc4c(c3)OCCO4)C(=O)C(=O)N2CC2CCCO2)cc1 (configuration not stated) -0.97%, COc1ccc(/C(C)=N/NC(=O)CNC(=O)c2cccnc2)c(OC)c1 3.46%, COc1ccc(OC)c(NC(=O)NC2CCCCCCC2)c1 -6.56%, COc1ccccc1C(=O)N1CCCC(c2nc(-c3cc(OC)c(OC)c(OC)c3)no2)C1 (configuration not stated) -8.18%, CCOC(=O)C1=C(C)N=c2s/c(=C/c3ccccc3)c(=O)n2C1c1ccc(OC)c(OC)c1 (configuration not stated) 1.78%, CCOC(=O)C1=C(c2ccccc2)N=c2s/c(=C\c3ccc(O)cc3)c(=O)n2C1c1cccs1 (configuration not stated) -10.4%, CCOC(=O)C1=C(c2ccccc2)N=c2s/c(=C\c3cccc(O)c3)c(=O)n2C1c1cccs1 (configuration not stated) -2.23% and -5.42%, CC1=C(C(=O)Nc2ccccc2)C(c2ccc(C)o2)n2c(s/c(=C/c3ccccc3)c2=O)=N1 (configuration not stated) 12.7%, COc1ccc(C2C(C(C)=O)=C(C)N=c3s/c(=C\c4ccco4)c(=O)n32)c(OC)c1 (configuration not stated) 31.2%, CC1=C(C(=O)Nc2ccccc2C)C(c2ccc(C)o2)n2c(s/c(=C/c3ccccc3)c2=O)=N1 (configuration not stated) 29.2%, COc1cccc(CNC(=O)CSCc2cnn(-c3ccccc3)c2-n2cccc2)c1 2.53% and 7.19%, CC(=O)c1cnc2n(c1=O)CCS2 -2.48%, COc1ccc(C(CC(=O)c2ccc(C)cc2)C(C#N)C#N)cc1OC (configuration not stated) -6.99%, O=C(O)CCCNC(=O)OCc1ccccc1 -2.72%, CC1CCN(S(=O)(=O)c2ccc(S(=O)(=O)NCC3COCCO3)cc2)CC1 (configuration not stated) 8.23%, CCNS(=O)(=O)c1ccc(CCC(=O)O)cc1 -1.11%, CCN(CC)S(=O)(=O)c1ccc(N2CC(C(=O)NCCC3=CCCCC3)CC2=O)cc1 (configuration not stated) -3.38%, Cc1ccc(S(=O)(=O)N2CCN(Cc3ccccn3)CC2)cc1 0.21%, CC(=O)Nc1ccc(S(=O)(=O)N2CCN(c3ccccn3)CC2)cc1 25%, O=C(O)/C(=C\c1cn(-c2ccccc2)nc1-c1cccnc1)NC(=O)c1ccccc1 -1.44%, Cc1ccc(OCc2n[nH]c(=S)n2-c2ccccc2)cc1C -3.72%, Cc1cccc(OCc2n[nH]c(=S)n2-c2ccccc2)c1 1.89%, O=C(CN1CCN(C(=O)c2ccccc2)CC1)Nc1cc(S(=O)(=O)N2CCCC2)ccc1Cl -24.1%, COC(=O)C1=C(C)NC(C)=C(C(=O)OC)C1C(=O)OCc1nc2cc(C(=O)OC)ccc2c(=O)[nH]1 -5.82%, Cc1ccc(-c2nc(N)n(S(=O)(=O)c3ccc(C)cc3)n2)cc1 0.67%, CC(C)C1Nc2ccc(S(N)(=O)=O)cc2C2C=CCC21 (configuration not stated) 30.5%, O=C(C1CC=CCC1)N1CCN(S(=O)(=O)c2ccc(F)cc2)CC1 (configuration not stated) -4.47%, CC(OC(=O)c1n[nH]c2ccccc12)C(=O)NC1CCCCC1C (configuration not stated) 1.37%, CCOC(=O)N1CCN(c2ccc(Cl)cc2)CC1 -2.77%, CCOC(=O)N1CCN(c2ccc([N+](=O)[O-])cc2)CC1 0.75%, CCc1ccccc1NC(=S)N(CCCN(C)C)Cc1cc2cc3c(cc2[nH]c1=O)OCO3 -0.74%, Clc1ccc(Oc2nc(N3CCOCC3)nc(N3CCOCC3)n2)c(C2CCCCC2)c1 -3.78%, CCN(CC(=O)Nc1ccc(NC(C)=O)cc1)C(=O)c1ccc(N2CCC(C)CC2)c([N+](=O)[O-])c1 3.59%, CCN(C(=O)c1ccc(Cl)c([N+](=O)[O-])c1)c1ccccc1 3.48%, O=C(O)c1ccc(N2C(=O)CSC2c2cccc([N+](=O)[O-])c2)cc1 (configuration not stated) -1.67%, O=C(O)c1cccc2c1-c1c(cccc1[N+](=O)[O-])C2 -2.94%, O=C(O)C1CCC(NSc2ccccc2[N+](=O)[O-])CC1 (configuration not stated) -7.35%, O=C(NC1CC1)c1ccc2c(c1)C1C3CCC(C3)C1C(c1ccccc1)N2 (configuration not stated) 3.47%, CC(C)Cc1cc(C(=O)Nc2cc(C(F)(F)F)ccc2Cl)no1 14.1%, C=Cc1ccc(CSc2cc(C)nc3nc(C)nn23)cc1 -4.49%, Cc1ccc(CNc2ccc3c(c2)ncn3C(C)C)cc1 15.2%, CC(C)(C)c1ccc(C(=O)C2CCCN(C(=O)CN3CCCC3=O)C2)cc1 (configuration not stated) -3.41%, Cc1ccc(NC(=O)CCCN2C(=O)C(c3ccccc3)Oc3cccnc32)c(C)c1 (configuration not stated) -3%, COc1ccc(C(=O)N/C(=C\c2ccco2)C(=O)OCc2ccco2)cc1 19.9%, CCCCOc1ccc(C(=O)N/C(=C\c2ccc(OC)cc2)C(=O)OCc2ccco2)cc1 -1.87%, COc1ccc2c(c1)NC(C)(C)C=C2C 32.2%, COc1cc(NC(C)CCCNC(C)C)c2ncccc2c1OC (configuration not stated) 3.4%, COc1cc(NCCCCCCCN)c2ncccc2c1 3.69%, COC(=O)c1cc(NC(=O)COC(=O)CCc2c[nH]c3ccccc23)cc(C(=O)OC)c1 2.64%, O=C1N=C(N2CCOCC2)S/C1=C/c1ccc(-c2ccccc2Cl)o1 7.88%, CC(=O)N1CC(=O)N(Cc2ccccc2)/C(=C/c2ccccc2)C1=O 7.17%, O=C1CC(/C=C/c2ccncc2)=Nc2ccccc2N1 3.89%, O=C1CC(/C=C/c2ccccc2)=Nc2ccccc2N1 4.19%, CC1=C([N+](=O)[O-])C(c2ccc(Cl)cc2)NC(=O)N1C (configuration not stated) 6.98%, FC(F)(F)c1ccc(N2CCN(Cc3ccc4c(c3)OCO4)CC2)nc1 -10.1%, CCOC(=O)C1=C(N)OC2=C(C(=O)CC(C)(C)C2)C1c1ccoc1 (configuration not stated) -2.95%, CC(C)NC(=O)COc1ccc(Cl)cc1Cl -3.29%, Cc1ccc(C(=O)/C=C/Nc2cccc(O)c2)cc1 1.59%, C/C(=C\C(=O)c1ccc(Br)cc1)Nc1cccc(Cl)c1 -2.57%, O=C(Cc1ccccc1)NNC1CC(=O)N(c2ccc(Cl)cc2)C1=O (configuration not stated) 8.41%, Cc1ccnc(SCc2cc(=O)c(OC(=O)c3ccccc3)co2)n1 6.36%, CCN(CC)c1ccc(C(=S)NCc2ccccc2)cc1 7.25%, CCN(CC)c1ccc(NC(=O)Nc2ccccc2)cc1 5.11%
